In the library only some 10% were active in any assay of this set; here they are far more common.
PNC assembly inh = blocks assembly of the perinucleolar compartment; PC3M PTB-GFP, PNC prevalence imaging, 16 h; active compounds read low; activity change (PNC), negative = inhibition, % at 10 µM; 3.1% of 140,000 active; AID 2417;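 active means readout at or below -70, meaning at least 70% loss of cells showing the perinucleolar compartment, a nuclear body marking cancer cells; inconclusive means readout between -30 and a set limit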
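Compounds are pinned in duplicate onto adhered PC3M cells stably expressing GFP-tagged PTB and incubated 16 h at 37 C. Cells are then fixed, nuclei stained with Hoechst, and PNC-positive cells counted.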
ALDH1A1 inh = inhibitors of human aldehyde dehydrogenase 1A1; Purified ALDH1A1, NADH fluorescence, propionaldehyde substrate; AID 1030; Potency, µM (top dose mostly 75.3 µM), most hits filed as inhibitors; 7.3% of 220,000 active; P00352
Target sequence (P00352 whole entry, looked up): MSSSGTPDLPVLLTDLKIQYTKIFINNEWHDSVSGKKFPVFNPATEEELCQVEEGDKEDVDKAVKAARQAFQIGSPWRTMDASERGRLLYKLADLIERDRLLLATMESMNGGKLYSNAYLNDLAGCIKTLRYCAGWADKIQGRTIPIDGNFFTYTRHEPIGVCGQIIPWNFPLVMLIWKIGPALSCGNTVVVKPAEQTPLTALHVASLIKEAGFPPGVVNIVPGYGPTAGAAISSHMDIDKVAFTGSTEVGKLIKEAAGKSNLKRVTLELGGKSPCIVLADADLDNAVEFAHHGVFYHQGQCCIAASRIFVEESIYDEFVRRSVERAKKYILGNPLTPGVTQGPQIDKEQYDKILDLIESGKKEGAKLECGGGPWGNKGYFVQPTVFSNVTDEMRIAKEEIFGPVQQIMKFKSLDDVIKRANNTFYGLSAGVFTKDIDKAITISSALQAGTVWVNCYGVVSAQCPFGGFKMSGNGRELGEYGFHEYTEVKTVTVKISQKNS
LMNA splice mod = LMNA splicing modulation. HeLa LMNA splicing GFP/RFP minigene ratio, 48 h. Potency, µM (titrated, usually from 46.1 µM), actives largely listed as inhibitors. 0.01% of 200,000 active; active means well fitted inhibition curve with a large enough effect in the signal ratio, with a control signal flat, not every such curve was filed as active; inconclusive means small, poorly fitted or top-dose-only effect, or effect the other way, or a change in a side signal; the % refers to the signal ratio
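Read-out is the ratio of GFP to DsRed2 object intensity, acquired by 488 nm laser-scanning cytometry on HeLa lamin A-EGFP minigene reporter cells. Compound incubation 48 hrs at 37 °C in Opti-MEM with 2% FBS; DMSO 0.5% final.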
HPGD inh = blocks human HPGD enzyme activity. P15428. purified HPGD, NADH fluorescence kinetic, PGE2 substrate. Potency, µM, hits mostly inhibitors. 4.3% of 150,000 active. AID 894
Target sequence (P15428 whole entry, looked up): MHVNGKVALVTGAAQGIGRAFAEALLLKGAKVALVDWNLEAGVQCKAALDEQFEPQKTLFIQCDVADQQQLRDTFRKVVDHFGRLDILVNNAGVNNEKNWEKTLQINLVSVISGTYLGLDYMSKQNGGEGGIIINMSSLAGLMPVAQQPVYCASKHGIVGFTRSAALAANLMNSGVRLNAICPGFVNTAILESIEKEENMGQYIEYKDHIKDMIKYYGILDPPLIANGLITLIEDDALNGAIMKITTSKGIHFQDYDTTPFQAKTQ
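20 nM HPGD preincubated 15 min at room temperature with compound in 50 mM Tris-HCl pH 8, 0.01% Tween 20. Started with 1 mM NAD+ and 30 uM prostaglandin E2; NADH fluorescence (360/450 nm) read 5 times over 30-s intervals, last minus first.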
KinaseGlo FLuc = Kinase-Glo luciferase inhibition (counter-screen); 0.28% of 200,000 active; Q27757; Kinase-Glo luciferase, ATP luminescence, 8 min; Potency, µM (series often up to 38.3 µM), most hits filed as inhibitors; AID 1379; active means well fitted inhibition curve with a large enough effect; inconclusive means small, poorly fitted or top-dose-only effect; further: nearly all actives have a fitted effect of over 60% in size
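Kinase-Glo luciferase light output from ATP and luciferin was measured with 10 uM ATP, within the enzyme's linear range. Buffer: 50 mM imidazole pH 7.2, 50 mM KCl, 7 mM MgCl2, 0.01% Tween 20, 0.05% BSA; luminescence read after 8 min at ambient temperature.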
Hits are given with their value; [ ] = remark or other dose. Unless noted, the call rests on the fitted dose curve; in most records, active means well fitted inhibition curve with a large enough effect (not every such curve was filed as active); inconclusive means small, poorly fitted or top-dose-only effect, or another doubt; inactive means no such curve, though single readings can be large or run the other way.

How did C=CCNC(=O)COc1ccc(Br)cc1Cl do in these assays?
PNC assembly inh: -114; ALDH1A1 inh: inactive; LMNA splice mod: inactive; HPGD inh: inconclusive; KinaseGlo FLuc: inactive

How did Cc1[nH]n(-c2ccccc2)c(=S)c1C=NCCCN=Cc1c(C)[nH]n(-c2ccccc2)c1=S do in these assays?
PNC assembly inh: inconclusive; ALDH1A1 inh: 4µM; LMNA splice mod: inconclusive; HPGD inh: 28µM; KinaseGlo FLuc: inactive

What do the screens show for `N#C/C(=C/c1ccccc1[N+](=O)[O-])c1nc(C2CC2)cs1`?
PNC assembly inh: inactive; ALDH1A1 inh: 11µM; LMNA splice mod: inconclusive; HPGD inh: inconclusive; KinaseGlo FLuc: inactive

Results for COc1ccc2nc(SCC(=O)NN)cc(C)c2c1 ?
PNC assembly inh: inactive; ALDH1A1 inh: 12.6µM; LMNA splice mod: inactive; HPGD inh: inactive; KinaseGlo FLuc: inactive

Results for Cc1ccc(NC(=O)c2cccc(Cl)c2)nc1 ?
PNC assembly inh: inconclusive; ALDH1A1 inh: inconclusive; LMNA splice mod: inactive; HPGD inh: inactive; KinaseGlo FLuc: 11µM

Results for O=C(Nc1nc(-c2ccccn2)cs1)c1ccco1 ?
ALDH1A1 inh: 35.5µM; LMNA splice mod: inconclusive; KinaseGlo FLuc: inactive

What do the screens show for `Cn1nc(C(=O)OCCN2C(=O)c3ccccc3C2=O)c2ccccc2c1=O`?
PNC assembly inh: inactive; ALDH1A1 inh: inactive; LMNA splice mod: inactive; HPGD inh: 20µM; KinaseGlo FLuc: inactive

How did COc1ccc(NC(=O)N2CCCC3(CCN(S(=O)(=O)c4ccccc4)CC3)C2)cc1 do in these assays?
ALDH1A1 inh: 14.1µM; HPGD inh: inactive; KinaseGlo FLuc: inactive

Results for COc1ccc(C(O)(CCc2ccccc2)CCN2CCCCC2)cc1 (stereo not drawn) ?
ALDH1A1 inh: 2.2µM; KinaseGlo FLuc: inactive

What do the screens show for `CC(C)CNS(=O)(=O)c1ccc(OCC(=O)Nc2ccc(F)cc2F)cc1`?
PNC assembly inh: -82.7; ALDH1A1 inh: inactive; LMNA splice mod: inactive; HPGD inh: inactive; KinaseGlo FLuc: inactive

How did Cc1cccc(NC(=O)CC2SC(=O)N(c3ccccc3)C2=O)c1 (stereo not drawn) do in these assays?
PNC assembly inh: inactive; ALDH1A1 inh: 10µM; LMNA splice mod: inactive; HPGD inh: inactive; KinaseGlo FLuc: inactive

How did O=S(=O)(c1cccc2c(S(=O)(=O)N3CCCC3)cccc12)N1CCCC1 do in these assays?
PNC assembly inh: -129; ALDH1A1 inh: inactive; LMNA splice mod: inactive; HPGD inh: inactive; KinaseGlo FLuc: inactive

What do the screens show for `COc1cc(C=O)ccc1OCC(=O)N1CCCC1`?
ALDH1A1 inh: inactive; LMNA splice mod: inactive; KinaseGlo FLuc: inactive

Results for O=C(CCc1ccc(CCC(=O)c2cccs2)s1)c1cccs1 ?
PNC assembly inh: inactive; ALDH1A1 inh: inactive; LMNA splice mod: inconclusive; HPGD inh: inconclusive; KinaseGlo FLuc: inactive

How did O=C(COC(=O)COc1ccccc1)Nc1ccc(S(=O)(=O)N2CCOCC2)cc1 do in these assays?
ALDH1A1 inh: 31.6µM; KinaseGlo FLuc: inactive

How did S=C(NCC1CCCO1)Nc1ccc(Cl)c(Cl)c1 (stereo not drawn) do in these assays?
ALDH1A1 inh: inactive; LMNA splice mod: inconclusive; KinaseGlo FLuc: inactive

Results for CCOC(=O)C(=O)C1=C(N2CCOCC2)/C(=C\c2cccc([N+](=O)[O-])c2)CC1 ?
PNC assembly inh: inactive; ALDH1A1 inh: 2.2µM; LMNA splice mod: inactive; HPGD inh: 32µM; KinaseGlo FLuc: inactive

Results for Cc1cc(SCC(=O)c2ccc(Br)cc2)cc(C)[o+]1 ?
ALDH1A1 inh: 3.16µM; HPGD inh: inactive; KinaseGlo FLuc: inactive[7.66 µM]

How did Cc1ccc(NNC(=O)c2c(C)noc2C)cc1Cl do in these assays?
ALDH1A1 inh: 28.2µM; LMNA splice mod: inconclusive

Results for COc1ccc(CCN(C)CCCOc2ccc(S(=O)(=O)c3[nH]c4ccccc4c3C(C)C)cc2)cc1OC ?
ALDH1A1 inh: inactive; HPGD inh: inactive; KinaseGlo FLuc: inactive

Results for Cc1cccc(OCCOc2ccccc2C=C(C#N)C#N)c1 ?
PNC assembly inh: inactive; ALDH1A1 inh: 7.08µM; LMNA splice mod: inconclusive; HPGD inh: inactive; KinaseGlo FLuc: inactive

How did O=C(N/C(=C/c1ccccc1)C(=O)N1CCCCCC1)c1ccccc1 do in these assays?
ALDH1A1 inh: inconclusive; KinaseGlo FLuc: inactive

Results for O=C(Cn1ccccc1=O)c1cccs1 ?
PNC assembly inh: inactive; ALDH1A1 inh: inactive; LMNA splice mod: inactive; HPGD inh: inactive; KinaseGlo FLuc: inactive

How did CCOc1ccccc1NC(=O)c1ccc(F)c(S(=O)(=O)N2CCN(c3ccc(F)cc3)CC2)c1 do in these assays?
LMNA splice mod: inactive

Results for O=C(Nc1ccc(Cl)cc1)[C@@H]1[C@@H]2C(=O)N(c3ccc(Cl)cc3)C(=O)[C@@H]2[C@H]2C=CC=NN21 ?
PNC assembly inh: inconclusive; ALDH1A1 inh: inconclusive; LMNA splice mod: inactive; HPGD inh: inactive; KinaseGlo FLuc: inactive

Results for Cc1cccc(OCCOC(=O)Nc2ccccc2)c1 ?
PNC assembly inh: inactive; ALDH1A1 inh: inactive; LMNA splice mod: inactive; HPGD inh: inactive; KinaseGlo FLuc: inactive

How did O=C(c1ccccc1)c1c[nH]c(C(=O)C(Cl)(Cl)Cl)c1 do in these assays?
ALDH1A1 inh: 3.55µM; LMNA splice mod: inactive; KinaseGlo FLuc: inactive

Results for Cc1nc(SCC(=O)O)c2oc3ccccc3c2n1 ?
PNC assembly inh: inactive; ALDH1A1 inh: inactive; LMNA splice mod: inactive; HPGD inh: 18µM; KinaseGlo FLuc: inactive

How did COc1ccccc1NC(=O)CSCc1cc(=O)c2cccc(Cl)c2[nH]1 do in these assays?
LMNA splice mod: inactive

How did CCCn1c(-c2ccc(F)cc2)nc2c(NCCCN3CCOCC3)nc(C)nc21 do in these assays?
ALDH1A1 inh: inconclusive; HPGD inh: inconclusive; KinaseGlo FLuc: inactive

How did COc1ccc(CCNC(=O)C(=O)NCC(c2cccnc2)N2CCN(c3ccccc3)CC2)cc1 (stereo not drawn) do in these assays?
LMNA splice mod: inactive

What do the screens show for `C=CCOC(=O)C(C(C)=O)C(NC(=O)OC)c1ccc2ccccc2c1` (stereo not drawn)?
ALDH1A1 inh: inactive[13.5 µM]

Results for CCOc1ccc(CN(C(=O)c2ccco2)C2CCS(=O)(=O)C2)cc1 (stereo not drawn) ?
PNC assembly inh: inactive; ALDH1A1 inh: inactive; LMNA splice mod: inactive; HPGD inh: inactive; KinaseGlo FLuc: inactive

What do the screens show for `O=C(CN1C(=O)NC2(CCCCC2)C1=O)NCc1cccs1`?
PNC assembly inh: inactive; ALDH1A1 inh: inactive; LMNA splice mod: inactive; HPGD inh: inactive; KinaseGlo FLuc: inactive

What do the screens show for `O=S(=O)(Nc1cccc(Cl)c1)c1ccc2oc(=S)[nH]c2c1`?
ALDH1A1 inh: 1µM; KinaseGlo FLuc: inactive

Source: PubChem (National Center for Advancing Translational Sciences (NCATS))
